Screening results deposited in PubChem BioAssay by National Center for Advancing Translational Sciences (NCATS).
The list is not random: actives were taken first. Their share in the collection is about 2.3%.
A549 viability: Nrf2 qHTS screen for inhibitors: counterscreen for cytotoxicity. 390,000 tested, 0.16% active. Potency, µM (top dose mostly 46 µM), for the others: at the highest dose activity change, negative = cytotoxicity, usual class: inhibitors. A549 ARE-Fluc cells, CellTiter-Fluor viability, 18-24 h. AID 504648, 2011; note: potency is the fitted concentration of half-maximal effect; % is set by controls: 0 for no effect and ±100 for the full control effect
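Cytotoxicity counterscreen: CellTiter-Fluor fluorescence was measured in A549 ARE_Fluc cells after 18-24 h of compound exposure in a concentration series. The subsequent BugLite luminescent read reports ARE-luciferase activity.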
Anesthetic bind: qHTS Assay for Identification of Novel General Anesthetics; Potency, µM (top dose mostly 77.5 µM), inactives show top-dose activity change, negative = displacement, hits mostly inhibitors; Ferritin light chain (Equus caballus), P02791; 350,000 tested, 0.074% active; AID 485281, 2010; apoferritin/1-aminoanthracene competitive binding, fluorescence; note: potency is the fitted concentration of half-maximal effect; % is set by controls: 0 for no effect and ±100 for the full control effect; nearly all actives have a fitted effect of over 20% in size
Target sequence (P02791 2-175 limits assumed): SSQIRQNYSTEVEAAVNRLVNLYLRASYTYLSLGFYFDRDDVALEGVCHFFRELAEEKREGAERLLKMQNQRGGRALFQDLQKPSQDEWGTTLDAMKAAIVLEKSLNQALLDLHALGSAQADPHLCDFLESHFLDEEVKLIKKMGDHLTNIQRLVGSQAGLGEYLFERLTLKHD
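Horse-spleen apoferritin (10 uM) in 50% saturated 1-aminoanthracene in PBS was incubated 10 min at room temperature with compound. Fluorescence (ex 380, em 535 nm) was normalized to free and bound 1-AMA, with concentration-response fitted by a four-parameter Hill equation.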
IDH1 R132H inh: qHTS for Inhibitors of mutant isocitrate dehydrogenase 1 (IDH1): qHTS; Isocitrate dehydrogenase [NADP] cytoplasmic (Homo sapiens), O75874; Potency, µM (titrated, usually from 76.6 µM), for inactives: at the top dose activity change, negative = inhibition, hits mostly inhibitors; IDH1-R132H enzyme, NADPH consumption, diaphorase/resazurin fluorescence; 390,000 tested, 0.093% active; note: potency is the fitted concentration of half-maximal effect; % is set by controls: 0 for no effect and ±100 for the full control effect; nearly all actives have a fitted effect of over 65% in size
Target sequence (O75874 whole entry R132H, stated change not applied): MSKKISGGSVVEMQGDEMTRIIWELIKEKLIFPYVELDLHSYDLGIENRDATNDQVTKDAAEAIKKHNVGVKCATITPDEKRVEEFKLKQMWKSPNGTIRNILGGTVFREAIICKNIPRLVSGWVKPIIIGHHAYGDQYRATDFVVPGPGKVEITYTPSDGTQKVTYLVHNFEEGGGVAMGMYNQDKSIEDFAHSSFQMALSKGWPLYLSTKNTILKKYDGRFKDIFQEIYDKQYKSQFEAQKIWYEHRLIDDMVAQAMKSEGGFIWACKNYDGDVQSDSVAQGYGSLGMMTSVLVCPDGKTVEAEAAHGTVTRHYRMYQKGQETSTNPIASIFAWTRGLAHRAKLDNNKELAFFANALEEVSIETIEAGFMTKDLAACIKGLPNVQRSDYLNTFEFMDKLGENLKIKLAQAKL
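IDH1-R132H (0.5 ug/mL dispensed) in pH 7.5 Tris buffer was preincubated 30 min with compound, then given a substrate mix of 0.016 mM NADPH and 2 mM alpha-KG for 80 min at room temperature; remaining NADPH was read by diaphorase/resazurin fluorescence.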
Nrf2 block: Nrf2 qHTS screen for inhibitors; A549 ARE-Fluc reporter, luciferase luminescence, 18-24 h; Potency, µM (titrated, usually from 46 µM), without a hit: at the highest dose activity change, negative = inhibition, hits mostly inhibitors; 360,000 tested, 2.1% active; AID 504444, 2011; note: potency is the fitted concentration of half-maximal effect; % is set by controls: 0 for no effect and ±100 for the full control effect; nearly all actives have a fitted effect of over 60% in size
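Nrf2 activity is the BugLite luminescence, read 15 min after reagent at room temperature, following CellTiter-Fluor cytotoxicity readout (30 min, 37C). Compound titrations were applied for 18-24 h to 5000 A549 ARE_Fluc cells/well in 5% FBS OPTI-MEM.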
Giardia killer: Small Molecules that selectively kill Giardia lamblia: qHTS. AID 540267, 2011. 340,000 tested, 0.15% active. activity change, % at 7.66 µM, hits read low. Giardia lamblia trophozoite viability; in the data active = activity change below about -80%; inconclusive = between about -30% and that limit;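 note: parasites exposed to compound for two days anaerobically before the ATP read; % is set by controls: 0 for no effect and ±100 for the full control effect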
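ATP-content bioluminescence gauges trophozoite survival. Cells (100/well) receive compound and incubate anaerobically for 48 hrs at 37 deg C; detection reagent follows for 15-30 min at room temperature.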
Nrf2 ARE act: qHTS of Nrf2 Activators. AREc32 ARE-luciferase reporter (MCF7-derived line), luminescence, 24 h. 410,000 tested, 0.31% active. Potency, µM (titrated, usually from 46.1 µM), without a hit: top-dose activation, usual class: activators. AID 624171, 2012; note: potency is the fitted concentration of half-maximal effect; % of control where 0% means no effect; nearly all actives have a fitted effect of over 65% in size
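Each well held 1000 AREc32 cells, which were incubated with compound for 24 hr at 37 deg C after overnight attachment, and ARE reporter activity was quantified by firefly luciferase luminescence.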
The depositor's hits bear a star; u = inconclusive; x = not tested or not shown; [ ] = remark or other dose. Unless noted, calls come from the whole dose curve; as a rule, active = well fitted curve in the direction sought with a large enough effect; inconclusive = small, poorly fitted or top-dose-only effect, or another doubt; inactive = no such curve, though single readings can be large; an effect the other way counts as inactive or inconclusive.

SMILES	A549 viability	Anesthetic bind	IDH1 R132H inh	Nrf2 block	Giardia killer	Nrf2 ARE act
c1ccc2c(c1)[nH]c1c(N3CCN(C4CCCCC4)CC3)ncnc12	u	6.3µM*	-1%	-20%	-4	5%
OC[C@@H]1CN(CCN2CCOCC2)C[C@H](n2cnc3c(N4CCCC4)ncnc32)O1	x	x	x	x	x	-1%
CCCCOc1ccc(Br)cc1/C(C)=N/NC1=NCCN1	12µM*	-4%	5%	u	25	5%
COc1ccc(/C=N/NC(=O)c2ccoc2C)cc1OC	11%	8%	9%	13%	u	1%
COc1cc(NC(=O)c2cccc(Br)c2)nc(OC)n1	1%	-20%	11%	6%	-9	14µM*
Cc1ccc(-n2c(=O)c3c(C)c(C(=O)N(C)C)sc3n(CC(=O)C(C)(C)C)c2=O)cc1C	-11%	6%	11%	x	x	-1%
COc1ccc(Cn2nnnc2C(C(C)C)N2CCc3ccccc32)cc1 (stereo unspecified)	-9%	4%	5%	16µM*	-7	-1%
CCn1c(=O)c(C(=O)NNS(=O)(=O)c2ccc(C)cc2)c(O)c2ccccc21	-28%	-17%	-1%	15µM*	7	3%
CC(C)CC1NC(=O)N(CC(=O)N2c3ccccc3NC(=O)C2(C)C)C1=O (stereo unspecified)	7%	-3%	13%	-10%	-8	-1%
CC(=O)c1ccc(-c2cc([C@H]3[C@H]4C=CC[C@@H](C)[C@@H]4C(=O)N3Cc3ccccc3)ccc2F)cc1	-13%	-5%	9%	21µM*	-23	3%
O=C(N/N=C/C(Cl)=C\c1ccccc1)c1cccs1	-12%	-6%	6%	u	-14	11µM*
COc1ccc(C2C(=O)N(C3CCC(C)CC3)CC(=O)N2C2CCCC2)cc1OC (stereo unspecified)	-1%	-1%	9%	x	x	-1%
N#Cc1c(-c2ccc(Cl)cc2)no[n+]1[O-]	-4%	x	x	-8%	x	x
O=[N+]([O-])c1cc(Cl)ccc1Nc1nc(Nc2ccc(Cl)cc2[N+](=O)[O-])nc(N2CCOCC2)n1	-14%	x	x	-10%	10	x
O=C(CNc1cccc(S(=O)(=O)N2CCCC2)c1)Nc1ccc(C(F)(F)F)cc1	-12%	x	-10%	23µM*	15	0%
Cn1c(=O)c2cc(NC(=O)NCCc3cccs3)ccc2n1C/C=C/c1ccccc1	x	x	x	x	x	3%
O=C1CCc2cc(S(=O)(=O)Nc3ccc4ncccc4c3)ccc2N1	-10%	x	x	0%	x	x
Cc1cccc(CSCc2ccc(C(=O)NCCc3ccccc3)o2)c1	5%	-9%	-5%	x	x	0%
COc1coc(C(O)CN)cc1=O (stereo unspecified)	6%	6%	5%	-3%	9	-1%
O=C(CSc1nc(=O)n(CCN2CCOCC2)c2c1CCC2)Nc1ccc(OC(F)(F)F)cc1	-1%	x	-3%	18µM*	-11	2%
Cc1cccc(N2CCN(C(=O)CCC(=O)N3CC(C)Oc4ccccc43)CC2)c1C (stereo unspecified)	0%	-3%	3%	18µM*	-22	2%
CC(=O)c1cccc(NC(=O)C(C)n2c(=O)cc(C)c3c(C)nn(-c4ccccc4)c32)c1 (stereo unspecified)	-2%	-8%	10%	u	x	-1%
CCc1c(C)nc2ncnn2c1N1CCCC(C(=O)NCc2ccc3c(c2)OCO3)C1 (stereo unspecified)	-1%	-13%	7%	10µM*	1	-1%
CCN(CC)c1ccc(NC(=O)C2CCN(S(=O)(=O)c3ccc4c(c3)oc(=O)n4C)CC2)c(C)c1	0%	-13%	-1%	-9%	x	0%
CCOCCCNC(=O)c1cc(Sc2ccc(C)cc2)nc2ccccc12	3%	8%	4%	23µM*	-1	-2%
SMILES	A549 viability	Anesthetic bind	IDH1 R132H inh	Nrf2 block	Giardia killer	Nrf2 ARE act
CCNc1nc(NC(C)C)nc(N(C#N)CCOc2ccc(Cl)cc2Cl)n1	x	1%	u	9.2µM*	0	4%
COc1cc(OC)c2c(=O)cc(-c3ccccc3)oc2c1	10%	-13%	0%	23%	-10	27%
Cc1ccc2c(c1)c(=O)c1ccccc1n2CCCC(=O)Nc1ccc(C)c(C)c1	u	-3%	7%	u	x	4%
COc1ccc(N2CCN(C(=O)COC(=O)CC(NC(N)=O)c3ccc(Cl)cc3)CC2)cc1 (stereo unspecified)	x	x	3%	x	x	0%
CC1CN(C(=O)c2ccc(S(=O)(=O)Nc3cccc(C(F)(F)F)c3)cc2)CC(C)O1 (stereo unspecified)	-9%	x	3%	13µM*	-7	1%
CC1(C(=O)Nc2ccc3c(c2)OCO3)Cc2c(-c3cccc(C(F)(F)F)c3)ccnc2O1 (stereo unspecified)	x	x	x	x	x	0%
CC(C)(C)C(=O)Nc1ccc(Sc2ccc([N+](=O)[O-])cc2)cc1	1%	u	11%	16µM*	2	5%
CCc1ccc(OC(=O)CSc2nnc(-c3ccc(OC)c(OC)c3)o2)cc1	2%	59%	21%	20%	x	-1%
O=C1C2C3C=CC(C4CC34)C2C(=O)N1/N=C/c1ccc(-c2ccc(F)cc2[N+](=O)[O-])o1 (stereo unspecified)	-8%	u	2%	-12%	-4	0%
CC1=C(C(=O)N(C)C)CC(CC(=O)NCCCN(C)C)C(=O)N1Cc1ccccc1 (stereo unspecified)	x	x	13%	x	x	-1%
Cc1noc2ncnc(N3CCCC(C(=O)Nc4cccc(C(F)(F)F)c4)C3)c12 (stereo unspecified)	-12%	u	-14%	5.8µM*	x	3%
O=S(=O)(c1ccccc1)N1CCN(c2nc(C3CC3)nc3ccccc23)CC1	5%	x	x	-10%	x	x
CC(C)NC(=O)c1ccc(-n2c(-c3ccccc3)cc3c2CCCCC3)cc1	-18%	-10%	5%	u	x	13µM*
Nc1c(S(=O)(=O)O)cc(Nc2cccc3ccccc23)c2c1C(=O)c1ccccc1C2=O	x	-5%	x	x	x	x
O=C(C1CCC(CNS(=O)(=O)c2cccs2)CC1)N1CCN(c2ccc(Cl)cc2)CC1 (stereo unspecified)	u	-8%	-3%	8.2µM*	13	7%
